Test results: PubChem BioAssay (NCI)
About 79,000 compounds went through this panel and 15% of them were active in at least one assay; those are over-represented in the sample as a whole. Calls of active or inactive are those of the source. No stated cut-off is given here; in the data, active means growth inhibition above about 70%; inactive means the rest.

Columns and labels:
[1] = NCI Yeast Anticancer Drug Screen. Data for the rad50 strain (AID 155);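 further: 0% = growth of vehicle-only cultures of the same strain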; conditions: S. cerevisiae rad50 strain growth inhibition, stronger effect = higher value
In short: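 A DNA repair-deficient yeast mutant serves as the test organism; compound-induced growth inhibition is calculated against vehicle-treated cells.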

[2] = NCI Yeast Anticancer Drug Screen. Data for the mec2-1 strain (AID 157); conditions: S. cerevisiae mec2-1 strain, stronger effect = higher value
In short: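 Compounds were applied to mec2-1 yeast cells. Their growth was then compared with that of vehicle-treated cultures to give growth inhibition.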

[3] = NCI Yeast Anticancer Drug Screen. Data for the sgs1 mgt1 strain (AID 161);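 further: 0% = growth of cultures given vehicle only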; conditions: S. cerevisiae sgs1 mgt1 strain, stronger effect = higher value
In short: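 Growth of a repair-deficient yeast mutant was monitored after compound treatment and expressed as inhibition relative to vehicle-treated cultures.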

[4] = NCI Yeast Anticancer Drug Screen. Data for the cln2 rad14 strain (AID 165);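 further: 0% = growth equal to vehicle treated cultures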; conditions: S. cerevisiae cln2 rad14 strain, stronger effect = higher value
In short: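 Strain: cln2 rad14 yeast, altered in cell cycle control and DNA damage repair. Read-out: growth inhibition vs vehicle.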

[5] = NCI Yeast Anticancer Drug Screen. Data for the bub3 strain (AID 167); conditions: S. cerevisiae bub3 mutant strain, stronger effect = higher value
In short: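 Inhibition values come from growth of compound-treated mutant yeast normalised to vehicle-treated controls.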

[6] = NCI Yeast Anticancer Drug Screen. Data for the mlh1 rad18 strain (AID 175); conditions: S. cerevisiae mlh1 rad18 strain growth inhibition, stronger effect = higher value
In short: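 A repair-deficient yeast strain is exposed to test compound, and growth is scored relative to vehicle-treated controls.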

[7] = at 5.0 µM (retest, dose inferred, filed as 0.5)
[8] = at 50.0 µM (retest, dose inferred, filed as 5.0)

Measured: growth inhibition

O=c1ccc(N=Cc2ccc(N(CCCl)CCCl)cc2)ccc1O
inactive: [2]; at 50.0 µM 65.4% | [4]; [7] 52% | [4]; at 50.0 µM 35.4%
active: [1]; [7] 94% | [1]; [8] 93% | [1]; at 50.0 µM 96.2% | [2]; [7] 92% | [2]; [8] 97% | [3]; [7] 97% | [3]; [8] 98% | [3]; at 50.0 µM 92% | [4]; [8] 89% | [5]; [7] 95% | [5]; [8] 93% | [5]; at 50.0 µM 93% | [6]; [7] 98% | [6]; [8] 98% | [6]; at 50.0 µM 93.8%

O=[N+]([O-])c1ccc(CS(=O)(=O)C(Cl)Cl)o1
inactive: [1]; [7] 10% | [2]; [7] -1% | [2]; [8] 52% | [2]; at 50.0 µM 59.5% | [3]; [7] 3% | [4]; [7] -6% | [4]; [8] 68% | [5]; [7] -7% | [5]; [8] 56% | [5]; at 50.0 µM 48.1% | [6]; [7] 15%
active: [1]; [8] 79% | [1]; at 50.0 µM 92% | [3]; [8] 79% | [3]; at 50.0 µM 87.9% | [4]; at 50.0 µM 78.8% | [6]; [8] 90% | [6]; at 50.0 µM 95.6%

[Cl][Sn]([CH2]c1ccccc1)([CH2]c1ccccc1)[CH2]c1ccccc1
active: [1]; [7] 99% | [1]; [8] 98% | [1]; at 50.0 µM 99% | [2]; [7] 100% | [2]; [8] 99% | [2]; at 50.0 µM 99.2% | [3]; [7] 100% | [3]; [8] 99% | [3]; at 50.0 µM 99.3% | [4]; [7] 99% | [4]; [8] 98% | [4]; at 50.0 µM 98.7% | [5]; [7] 99% | [5]; [8] 99% | [5]; at 50.0 µM 98.5% | [6]; [7] 99% | [6]; [8] 99% | [6]; at 50.0 µM 99%

C/C(=N/NC(N)=S)c1ccc(Cl)cc1
inactive: [1]; [7] 9% | [2]; [7] -17% | [3]; [7] 5% | [4]; [7] -10% | [5]; [7] 41% | [6]; [7] 8%
active: [1]; [8] 94% | [1]; at 50.0 µM 96.5% | [2]; [8] 89% | [2]; at 50.0 µM 97.1% | [3]; [8] 93% | [3]; at 50.0 µM 94% | [4]; [8] 92% | [4]; at 50.0 µM 92.5% | [5]; [8] 94% | [5]; at 50.0 µM 95.3% | [6]; [8] 96% | [6]; at 50.0 µM 97.2%

N#Cc1cc([N+](=O)[O-])c(Cl)c([N+](=O)[O-])c1
active: [1]; [8] 99% | [1]; at 50.0 µM 91.5% | [2]; [8] 99% | [2]; at 50.0 µM 93% | [3]; [7] 100% | [3]; [8] 100% | [3]; at 50.0 µM 93.8% | [4]; [8] 101% | [4]; at 50.0 µM 93.3% | [5]; [7] 101% | [5]; [8] 100% | [5]; at 50.0 µM 92.7% | [6]; [8] 100% | [6]; at 50.0 µM 92.2%
inactive: [1]; [7] 52% | [2]; [7] 46% | [4]; [7] 67% | [6]; [7] 37%

CCCC(=O)O.CCCC(=O)O.CCCC(=O)O.CCCC(=O)O.[Rh].[Rh]
inactive: [1]; [7] 25% | [1]; [8] 44% | [1]; at 50.0 µM 22% | [2]; [7] 34% | [2]; [8] 61% | [2]; at 50.0 µM 48.5% | [3]; [7] 28% | [3]; [8] 59% | [3]; at 50.0 µM 30.1% | [4]; [7] 42% | [4]; [8] 69% | [4]; at 50.0 µM 43.5% | [5]; [7] 37% | [5]; [8] 64% | [5]; at 50.0 µM 33.7% | [6]; [7] 29% | [6]; [8] 52% | [6]; at 50.0 µM 24.1%

CCOC(=O)C1=C(C)/C(=C/c2[n-]c(C)c(C(=O)OCC)c2C)N=C1C.CCOC(=O)C1=C(C)/C(=C/c2[n-]c(C)c(C(=O)OCC)c2C)N=C1C.[Zn+2]
inactive: [1]; [7] 4% | [1]; [8] 55% | [2]; [7] 2% | [2]; [8] 47% | [3]; [7] 2% | [3]; [8] 34% | [4]; [7] 7% | [4]; [8] 6% | [5]; [7] 4% | [5]; [8] 55% | [6]; [7] 6% | [6]; [8] 55%
active: [1]; at 50.0 µM 99% | [2]; at 50.0 µM 99.3% | [3]; at 50.0 µM 98.8% | [4]; at 50.0 µM 98.2% | [5]; at 50.0 µM 99.4% | [6]; at 50.0 µM 98.2%

N#CN(Cc1ccccc1)C(c1ccccc1)(c1ccccc1)c1ccccc1.[I][Sn]([c]1ccccc1)([c]1ccccc1)[c]1ccccc1
active: [1]; [7] 99% | [1]; [8] 96% | [1]; at 50.0 µM 98.8% | [2]; [7] 100% | [2]; [8] 98% | [2]; at 50.0 µM 98.8% | [3]; [7] 100% | [3]; [8] 98% | [3]; at 50.0 µM 99.5% | [4]; [7] 99% | [4]; [8] 94% | [4]; at 50.0 µM 98.2% | [5]; [7] 99% | [5]; [8] 95% | [5]; at 50.0 µM 97.7% | [6]; [7] 99% | [6]; [8] 96% | [6]; at 50.0 µM 97%

CN1C2CCC1c1c([nH]c3ccccc13)C2 (stereo not given)
inactive: [1]; [7] -22% | [1]; [8] -23% | [1]; at 50.0 µM 3.25% | [2]; [7] -9% | [2]; [8] -3% | [2]; at 50.0 µM 18.5% | [3]; [7] -7% | [3]; [8] -10% | [3]; at 50.0 µM 20.6% | [4]; [7] -19% | [4]; [8] -3% | [4]; at 50.0 µM 42% | [5]; [7] -7% | [5]; [8] -1% | [5]; at 50.0 µM 6.25% | [6]; [7] -7% | [6]; [8] -12% | [6]; at 50.0 µM 12.4%

C[N+](C)(C)CC1CCCC1=O (stereo not given)
active: [1]; [8] 70% | [5]; [8] 70% | [6]; [8] 77%
inactive: [1]; [7] 18% | [1]; at 50.0 µM 51.6% | [2]; [7] 16% | [2]; [8] 59% | [2]; at 50.0 µM 21.3% | [3]; [7] 13% | [3]; [8] 58% | [3]; at 50.0 µM 24.6% | [4]; [7] 11% | [4]; [8] 34% | [4]; at 50.0 µM 19.2% | [5]; [7] 20% | [5]; at 50.0 µM 8.15% | [6]; [7] 21% | [6]; at 50.0 µM 22.6%
